Source: PubChem (National Center for Advancing Translational Sciences (NCATS))
Sampled rows, rich in hits. Any-hit rate of the full collection: about 9%.
JMJD2A Tudor inh – qHTS Assay for Inhibitors of JMJD2A-Tudor Domain; AlphaScreen JMJD2A-Tudor / H3K4me3 peptide binding; Potency, µM (titrated, usually from 114 µM), for the others: at the top dose activity change, negative = inhibition, actives largely listed as inhibitors; 390,000 tested, 4.4% active; AID 504339, 2011; also: % is scaled to controls: 0 for no effect and ±100 for the full control effect; nearly all actives have a fitted effect of over 50% in size
G9a block – qHTS Assay for Inhibitors of Histone Lysine Methyltransferase G9a; Histone-lysine N-methyltransferase EHMT2 (Homo sapiens), Q96KQ7; G9a H3K9 monomethylation, AlphaScreen, 2 h; AID 504332, 2011; 350,000 tested, 8.8% active; Potency, µM (titrated, usually from 102 µM), without a hit: at the highest dose activity, negative = inhibition, hits mostly inhibitors; also: % is scaled to controls: 0 for no effect and ±100 for the full control effect; nearly all actives have a fitted effect of over 75% in size
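G9a (20 nM) was preincubated 15 min with compound, then reacted 2 h at room temperature with 500 nM biotin-H3K9 peptide and 20 µM SAM. Monomethyl-H3K9 detected by AlphaScreen using anti-H3K9me1 antibody.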
HP1b binding inh – HTS for Inhibitors of HP1-beta Chromodomain Interactions with Methylated Histone Tails; 390,000 tested, 0.56% active; Potency, µM (doses to about 114 µM), inactives show at the highest dose activity change, negative = inhibition, hits mostly inhibitors; Chromobox protein homolog 1 (Homo sapiens), P83916; AlphaScreen HP1-beta / biotin-H3K9me3 peptide binding; also: nearly all actives have a fitted effect of over 70% in size
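HP1-beta protein (50 nM final) preincubated 30 min at room temperature with biotinylated H3(1-18)K9me3 peptide (50 nM) in PBS pH 7.4, 0.01% Tween-20, then compound added for 30 min. AlphaScreen streptavidin donor/nickel chelate acceptor beads (10 ug/mL final), 30 min dark, luminescence read.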
12-LOX inh – Primary qHTS assay for inhibitors of human arachidonate 12S-lipoxygenase (ALOX12): Round 2. purified 12hLO, xylenol orange hydroperoxide absorbance. 580,000 tested, 1.1% active. Polyunsaturated fatty acid lipoxygenase ALOX12 (Homo sapiens), P18054. AID 1671190, 2021. Potency, µM (doses to about 108 µM), for the others: at the highest dose activity change, negative = inhibition, usual class: inhibitors; also: % is scaled to controls: 0 for no effect and ±100 for the full control effect
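Purified human 12hLO (150 nM final) in 25 mM Hepes, 0.01% Triton X-100, pH 7.0 was preincubated 15 min at room temperature with compound. Then 40 uM arachidonic acid was added, 30 min. Hydroperoxide was read by Fe-XO absorbance ratio 573/405 nm.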
PLK1 PBD block – qHTS for Inhibitors of PLK1-PDB (polo-like kinase 1 - polo-box domain): Primary Screen; Plk1 PBD binding of FITC phosphopeptide, fluorescence polarization; 360,000 tested, 2.8% active; Potency, µM, inactives show max response, negative = inhibition, most hits filed as inhibitors; also: series mostly up to about 57 µM; % is scaled to controls: 0 for no effect and ±100 for the full control effect; nearly all actives have a fitted effect of over 65% in size
BAZ2B block – qHTS Assay for Inhibitors of BAZ2B | Bromodomain adjacent to zinc finger domain protein 2B (Homo sapiens), Q9UIF8 | Potency, µM (top dose mostly 114 µM), for the others: top-dose activity change, negative = inhibition, usual class: inhibitors | AlphaScreen BAZ2B-H3K14Ac peptide displacement | 360,000 tested, 4.4% active; also: % is scaled to controls: 0 for no effect and ±100 for the full control effect; nearly all actives have a fitted effect of over 60% in size
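AlphaScreen displacement of biotin-H3(5-23)K14Ac peptide (50 nM final) from BAZ2B (50 nM final) in PBS pH 7.4, 0.01% Tween-20; complex preformed 30 min RT, then compounds (top 110 uM) 30 min RT, beads 20 min dark.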
Starred values were filed as active, the others as inactive; i = inactive; ? = inconclusive; nt = not tested or not shown; ! = not active in a repeat; [ ] = remark or other dose. Calls follow the shape of the dose curve; as a rule, active = well fitted curve in the direction sought with a large enough effect; inconclusive = small, poorly fitted or top-dose-only effect, or another doubt; inactive = no such curve, though single readings can be large; an effect the other way counts as inactive or inconclusive. Potency is read from the fitted curve at half-maximal effect.

SMILES	JMJD2A Tudor inh	G9a block	HP1b binding inh	12-LOX inh	PLK1 PBD block	BAZ2B block
CC(=O)c1cc(-c2ccccc2)n(CCC(=O)NC2CCCCC2)c1C	-14.7%	5.3%[59 µM]	25.1%	-15.5%	-1.0%	50.1µM*!
COc1cc(/C=N/N(C)c2ccccc2)cc(Cl)c1O	25.1µM*	?	22.4µM*	15.8µM*	0.6%	44.7µM*
COc1cc(C(=S)N2CCN(c3cccc(Cl)c3)CC2)ccc1O	63.1µM*	-4.9%[0.501 µM]	7.08µM*	44.7µM*	4.74µM*	44.7µM*
Cc1cccc(C(=O)NCc2nnc(SCC(=O)NC3=NCCS3)n2C)c1	39.8µM*	-44.7%	15.9%	?	-1.5%	4.9%
Cc1ccc(NC(=O)C2C3/C=C\CCCCC32)cc1 (stereo not drawn)	-15.1%	25.7%[59 µM]	37.2%	0.6%	1.9%	6.0%
COc1ccc(C(=O)N2CCN(c3cccc(Cl)c3)CC2)cc1	-15.0%	-8.5%[59 µM]	37.5%	-9.7%[57.4 µM]	-7.5%	-4.4%
COc1cc(/C=N/NC(=O)c2cc(O)cc(O)c2)ccc1OC(=O)c1ccccc1	22.4µM*	8.91µM*	28.2µM*	11.8%	?	11.2µM*
Cc1ccc(OCC(=O)NNC(=O)CCc2ccccc2)cc1	-10.6%	108.6%[59 µM]	11.6%	15.2%	-8.6%	?
Cc1ccccc1-c1nc(Nc2ccncc2)c2ccccc2n1	nt	-2.3%[0.501 µM]	nt	35.5µM*	nt	nt
Cc1ccccc1NC(=S)/C(=C(\[O-])c1cc(C)n(Cc2ccccc2Cl)c1C)[n+]1ccccc1	35.5µM*	50.1µM*	?	?	?	39.8µM*
COc1cc(NC(=S)NC(=O)c2cccs2)ccc1NC(=O)C(C)C	-32.9%	?	19.0%	7.08µM*	-6.1%	-24.2%
Cc1cccc(NS(=O)(=O)c2ccc(Cl)c(C(=O)Nc3ccc4oc(C)nc4c3)c2)c1	nt	nt	nt	16.5%	nt	nt
CCn1cc(C(=O)NCc2ccccn2)c(=O)c2cc(F)c(N3CCN(C)CC3)cc21	-9.7%	0.447µM*	23.1%	25.3%	-7.4%	-0.6%
COCCn1c(N)c(N(Cc2ccccc2)C(=O)CSCC(=O)Nc2ccc(C)cc2)c(=O)[nH]c1=O	-6.9%	31.6µM*	34.5%	-9.2%	-7.0%	-3.6%
CN(C)CCCC1Sc2ccccc2Sc2ccccc21 (stereo not drawn)	20µM*	nt	70.8µM*	?	-5.2%	nt
O=C1C2C3C=CC(C4CC34)C2C(=O)N1/N=C/c1c[nH]c2ccccc12 (stereo not drawn)	-9.8%	50.1µM*	37.8%	-16.1%	-3.8%	21.0%
Cc1ccc2c(c1)N/C(=C(\C=C(/Cl)[N+](=O)[O-])[N+](=O)[O-])N2	nt	22.4µM*	nt	nt	nt	-26.6%
Clc1cccc(-c2ccc(CNCc3ccccn3)o2)c1	56.2µM*	20µM*	-15.8%	-3.0%	-2.2%	22.4µM*
CN1CCN(c2c(F)cc3c(=O)c(C(=O)O)cn4c3c2SCC4)CC1	-8.6%	7.94µM*!	28.6%	?	-8.0%	?
COc1cccc(-c2nc3c(c(SCC(=O)Nc4cc(C)ccc4C)n2)Cc2c(CO)cnc(C)c2O3)c1	-4.8%	-25.5%[59 µM]	12.9%	3.8%	nt	-32.2%
COc1cc(/C=N/O)cc(Cl)c1OC	-2.5%[57.1 µM]	-4.0%[59 µM]	5.4%	8.1%	?	1.6%
CC(C)(C)n1nnnc1C(c1cccnc1)N1CCN(c2cccc(C(F)(F)F)c2)CC1 (stereo not drawn)	-34.4%	?	46.9%	5.1%	-7.9%	?
CS(=O)(=O)Nc1cccc(-c2ccc3ncnc(NCCN4CCOCC4)c3c2)c1	nt	-7.6%[0.501 µM]	nt	?	nt	nt
Cc1cccc(NC(=S)NCc2ccccn2)c1	?	70.8µM*	32.7%	?	?	-29.4%
Cc1cc(C)c(C)c(S(=O)(=O)N[C@@H](C)C(=O)OCc2cc(=O)n3cc(Br)ccc3n2)c1C	-25.7%	?	17.1%	-6.8%	-16.6%	50.1µM*
COc1ccc(-n2nc(C(=O)NCC(=O)N3CCN(c4ccccn4)CC3)c3ccccc3c2=O)c(OC)c1	1.4%	nt	9.0%	-0.5%	-1.9%	nt
